# In the library only some 1.6% were active in any assay of this set; here they are far more common.
# KCNQ2 inh: inhibitors of rat KCNQ2 potassium channel; O88943; CHO-K1 KCNQ2, FluxOR thallium flux, 20 min; hits give low values; B-score at 10 µM; 310,000 compounds, 1.1% hits;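 active = fluorescence ratio B-score at most minus 3 library SDs, with starting brightness B-score within 2 library SDs, cut at about -5.5 in these data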
# Target sequence (O88943 whole entry, looked up): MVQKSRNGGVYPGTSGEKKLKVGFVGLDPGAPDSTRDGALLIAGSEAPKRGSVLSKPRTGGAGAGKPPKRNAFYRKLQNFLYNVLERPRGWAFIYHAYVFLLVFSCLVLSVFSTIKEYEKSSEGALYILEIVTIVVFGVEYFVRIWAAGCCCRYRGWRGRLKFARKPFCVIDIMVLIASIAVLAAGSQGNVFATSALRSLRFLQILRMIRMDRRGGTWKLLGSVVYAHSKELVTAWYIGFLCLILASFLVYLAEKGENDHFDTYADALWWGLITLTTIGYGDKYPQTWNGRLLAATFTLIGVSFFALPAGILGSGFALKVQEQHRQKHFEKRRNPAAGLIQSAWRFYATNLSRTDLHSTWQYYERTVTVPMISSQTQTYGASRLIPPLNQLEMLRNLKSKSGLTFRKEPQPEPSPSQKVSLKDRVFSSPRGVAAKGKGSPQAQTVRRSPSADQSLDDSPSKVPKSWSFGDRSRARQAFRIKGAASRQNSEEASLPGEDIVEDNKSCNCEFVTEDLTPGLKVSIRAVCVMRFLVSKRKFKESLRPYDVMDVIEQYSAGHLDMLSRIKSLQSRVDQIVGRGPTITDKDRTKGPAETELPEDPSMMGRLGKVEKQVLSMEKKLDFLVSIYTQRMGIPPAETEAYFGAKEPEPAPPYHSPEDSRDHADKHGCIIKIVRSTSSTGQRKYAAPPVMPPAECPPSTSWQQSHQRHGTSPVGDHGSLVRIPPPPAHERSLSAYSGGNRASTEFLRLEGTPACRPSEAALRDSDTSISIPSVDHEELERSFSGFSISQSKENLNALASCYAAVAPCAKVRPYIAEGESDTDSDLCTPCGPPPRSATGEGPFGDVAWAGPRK
# KCNQ2 pot: potentiators of rat KCNQ2 potassium channel | B-score at 10 µM | 310,000 compounds, 0.54% hits | CHO-K1 KCNQ2, FluxOR thallium flux fluorescence; hits give high values | AID 2239 | O88943;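 active = fluorescence ratio B-score at least 3 SD of library B-scores, with initial fluorescence B-score within 3 of them, cut at about 5.3 in these data; same plate scores as AID 2156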;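 also: B-score of peak minus minimum over baseline fluorescence ratio after K+ and Tl+ stimulus; positive B-score means potentiation of KCNQ2 with more thallium influx and brighter signal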
# An asterisk follows results filed as active; i = inactive; · = not tested or not shown.
SMILES,KCNQ2 inh,KCNQ2 pot
CCOC(=O)c1ccc(NC(=O)NNS(=O)(=O)c2cc(OC)ccc2OC)cc1,i,·
Cc1nn(-c2ccccc2)c2c1C(c1ccc([N+](=O)[O-])cc1)N1C(=N2)C(=O)Nc2ccccc21 (centres undefined),i,3.62
COc1ccc(NC(=O)CC2C(=O)N(C)C(=S)N2CCc2ccc(F)cc2)cc1 (centres undefined),i,·
Cc1cccc(NC(=O)c2cnn(-c3ccccc3)c2C)c1C,i,·
CN(C(=O)c1nn(C)c2c1CSc1ccccc1-2)c1ccc(F)cc1,-6.51*,-6.51
Cc1cc(N/N=C/c2ccccc2Cl)nc(NCc2ccccc2)n1,-6.37*,-6.37
CCn1c2ccc(F)cc2c2nnc(SCCN3CCCCC3)nc21,i,0.08
COc1cccc2[nH]c3c(N4CCN(Cc5ccc6c(c5)OCO6)CC4)ncnc3c12,i,1.12
O=C(NCc1ccco1)c1cc2nc(-c3ccc4c(c3)OCO4)cc(C(F)(F)F)n2n1,-8.22*,-8.22
CCn1c(C(=O)N2CCCC(C(=O)O)C2)cc2sccc21 (centres undefined),i,0.84
COc1cc(C(=O)Nc2ccc(C)cc2)c(-n2cnnn2)cc1OC,i,0.47
COc1cccc(-c2nn(-c3ccc(C)cc3)cc2C(=O)NCC(c2cccs2)N2CCOCC2)c1 (centres undefined),-6.92*,-6.92
COc1ccccc1N1CCN(C(=O)CSc2ncnc3scc(-c4ccccc4)c23)CC1,i,·
COc1cccc(NC(=O)C(NC2CCCC2)c2ccccc2)c1 (centres undefined),i,·
COc1cccc(CNc2cc(C)ccn2)c1O,i,0.73
O=C(O)c1cc(-c2ccc(-c3ccc(F)cc3)o2)nc2ccccc12,i,0.87
COc1ccc(-c2cn(-c3ccc(OC)cc3)c3[n+]2-c2ccccc2CC3)cc1,i,·
CCOP(=O)(OCC)C(NC(=O)Nc1ccccc1)c1ccccc1 (centres undefined),i,·
CN(C)c1ccc(C(c2ccc(N(C)C)cc2)c2ccc([N+](=O)[O-])cc2)cc1,-6.58*,-6.58
CCO/C(C)=N/n1c2nc3ccccc3nc2c2c(=O)n(CC(C)C)c(C)nc21,-5.61*,-5.61
C[n+]1c2n(c3ccccc31)N=C(c1cc(C(C)(C)C)c(O)c(C(C)(C)C)c1)CS2,-6.64*,-6.64
CC(=O)c1cc(Cl)ccc1OC(=O)c1ccco1,i,1.46
CC(C)c1ccc(OCc2ccc(C(=O)N3CCN(c4ccccn4)CC3)cc2)cc1,-7.5*,-7.5
COc1ccc(-c2csc(NC(=S)NC(=O)c3cccs3)n2)cc1OC,i,3.18
COc1ccc(-n2ccn3c(CCC(=O)N4CCN(c5cccc(C)c5C)CC4)nnc3c2=O)cc1,i,1.57
SMILES,KCNQ2 inh,KCNQ2 pot
OC(CNCC1CCCO1)Cn1c2ccc(Cl)cc2c2cc(Cl)ccc21 (centres undefined),-7.59*,-7.59
C=CCN(C)CC/C=C1\c2ccccc2CSc2ccccc21,i,·
CCN(CC(=O)Nc1ccccc1OC)C(=O)c1cc(-c2ccccc2)nn1-c1ccccc1,i,·
COc1ccc(CCNC(=O)c2cc(C(=O)c3cc(Cl)ccc3O)cn(CCc3ccc(OC)cc3)c2=O)cc1,i,·
O=[N+]([O-])c1cc(S(=O)(=O)C(F)(F)F)ccc1NCC1CCCO1 (centres undefined),i,1.98
O=C(Nc1cccc(C(F)(F)F)c1)Oc1ccc(Cl)c2cccnc12,i,5.68*
Cc1ccc(OCC(=O)N2N=C(c3ccc(Cl)cc3)CC2c2ccco2)c([N+](=O)[O-])n1 (centres undefined),-8.31*,-8.31
O=C1C=CC(=O)N1N(c1ccccc1)c1ccccc1,-6.24*,-6.24
CN(C)c1oc(/C=C/c2cccs2)nc1S(=O)(=O)c1ccccc1,i,·
CC(C)(C)N(Cc1ccccc1)C(=O)c1cc2ccccc2o1,-5.86*,-5.86
CC(C)(C)c1ccccc1OCCOCCNCc1ccccc1,i,·
COc1ccc(-c2cc(C(F)(F)F)n3nc(C(=O)NCc4ccco4)cc3n2)cc1OC,-5.57*,-5.57
COc1cccc(Oc2nnnn2-c2ccccc2)c1,i,·
CCOCCCNC(C(=O)Nc1ccc(OC)c(Cl)c1)c1ccccc1 (centres undefined),i,·
CCN(CC)CCn1c(=S)[nH]c2cc(C(=O)NCc3ccccc3Cl)ccc2c1=O,i,0.14
CC(C)CCn1nnnc1CN1CCN(C(c2ccccc2)c2ccccc2)CC1,-5.73*,-5.73
O=c1c2ccc(Cl)cc2[nH]c(=S)n1CCC1=CCCCC1,i,8.66*
Cc1ccc(SCCNC(=S)Nc2ccccc2)cc1,i,·
COC(C[C@H]1O[C@H]1[C@H](O)COCc1ccccc1)OC,i,·
CC(NC(=O)Cc1cccs1)C(c1cccs1)N1CCN(c2ccccc2)CC1 (centres undefined),i,8.25*
COc1cc(NC(=O)CN2C(=O)CSc3ccc(S(=O)(=O)N4CCCC4)cc32)cc(OC)c1,i,·
O=C(c1ccc([N+](=O)[O-])cc1)N1CCN(c2cccc3[nH]ccc23)CC1,i,·
Oc1c(Cl)cc(Cl)cc1CNc1nc2ccccc2[nH]1,-6.17*,-6.17
O=C(OCCNC(=O)c1ccc2ccccc2n1)c1ccc(F)cc1,-7.27*,-7.27
COc1cccc(/C=N/NC(=O)CSc2ccccc2C)c1O,i,9.45*
SMILES,KCNQ2 inh,KCNQ2 pot
FC(F)(F)c1cccc(Oc2nc(-c3ccccc3)nnc2C(F)(F)F)c1,i,·
CC(C)/C(=N/Nc1ccccc1[N+](=O)[O-])c1ccccc1,-6.38*,-6.38
CCOc1ccc(-c2n[nH]c(C)c2Oc2ccc(OC)cc2)c(O)c1,i,·
CCOc1ccccc1/C=C(/NC(=O)c1ccccc1)C(=O)N1CCCCC1,i,·
COC(=O)[C@@]1(Cc2ccc(F)cc2)[C@H]2c3cc(C(=O)N4CCCC4)n(CCCNc4ncc(C(F)(F)F)cc4Cl)c3C[C@H]2CN1C(=O)c1ccccc1,i,·
O=[N+]([O-])c1ccc(O)c2cccnc12,i,1.01
CC(N=C1CC(C)(C)CC(=O)/C1=C(/O)CCCN1C(=O)c2ccccc2C1=O)C(=O)O (centres undefined),i,0.02
CCOC(=O)c1oc2ccccc2c1NC(=O)c1ccc(Cl)s1,-7.56*,-7.56
Cc1c(NC(=S)NC(=O)c2sc3ccccc3c2Cl)cccc1C(=O)O,i,0.24
O=C(Nc1cccc(Cl)c1)C1CC1c1ccccc1 (centres undefined),i,0.27
Cn1c(-c2ccc(F)cc2)cnc1NCc1cccc([N+](=O)[O-])c1,i,·
O=C(c1ccc(Cl)c(S(=O)(=O)NCc2ccccc2)c1)N1CCN(c2ccccn2)CC1,-5.77*,-5.77
O=C1CC(c2cccc(Cl)c2)CC(O)=C1C=NC1CCCC1 (centres undefined),-6.76*,-6.76
CC1=NN(C(=O)c2c(Br)c(C)nn2C)C(O)(C(F)(F)F)C1 (centres undefined),i,10.6*
O=C(CCN1CCN(c2ccccc2)CC1)N/N=C/c1ccccc1OC(F)F,i,0.3
Cc1ccc(-c2cc(C(=O)N3CCOCC3)c3ccccc3n2)cc1,i,·
COc1ccc(OCc2cc(C(=O)NC(C)Cc3cnccn3)no2)c(Cl)c1 (centres undefined),i,1.24
CCOC(=O)N/N=C\c1ccc([N+](=O)[O-])o1,i,·
O=[N+]([O-])c1c(Nc2ccccc2O)ccc2nonc12,i,1.27
CCc1c(C)nc2ncnn2c1N1CCC(C(=O)Nc2cccc(C(C)=O)c2)CC1,i,·
COC(=O)c1cc(=O)n(Cc2ccco2)c(=Nc2ccc(F)cc2)s1,-5.95*,-5.95
